Results with a measured potency or affinity are listed apart.
Key:
[1] = tested on: Staphylococcus aureus; conditions: Concentration 32 ug.mL-1;; ASSAY_TEST Inhibition of Bacterial Growth; detection method Absorption (OD600); MEDIA CAMHB; plate type 384well; NBS; CORNING #3640; time 18 hr
[2] = tested on: Escherichia coli; conditions: Concentration 32 ug.mL-1;; ASSAY_TEST Inhibition of Bacterial Growth; detection method Absorption (OD600); MEDIA CAMHB; plate type 384well; NBS; CORNING #3640; time 18 hr

| SMILES | Inhibition [1] [%] | Inhibition [2] [%] |
| --- | --- | --- |
| CCOc1ccc(-n2ccn3c(SCc4cccc(C(F)(F)F)c4)nnc3c2=O)cc1 | 18.58 | 1.02 |
| COc1ccc(NC(=O)Cn2nc3c4cc(-c5ccc(C)c(C)c5)nn4ccn3c2=O)cc1Cl | -7.37 | 0.15 |
| Cc1ccc(Oc2nccn3c(=O)n(CC(=O)Nc4ccccc4F)nc23)cc1 | 4.19 | -1.2 |
| Cc1nnc2c(=O)n(CC(=O)Nc3ccc(F)cc3F)c3ccccc3n12 | 10.56 | -0.32 |
| O=c1n(Cc2cccc(C(F)(F)F)c2)nc2c(S(=O)(=O)N3CCCC3)cccn12 | 9.3 | -1.06 |
| CCc1nnc2c(SCC(=O)Nc3ccc(C)cc3Cl)nc3ccccc3n12 | 2.52 | 2.69 |
| CSc1ccc(CNC(=O)Cn2nc3c(Oc4cccc(C)c4C)nccn3c2=O)cc1 | 11.62 | 2.94 |
| CCc1ccc(N(Cc2ccccc2C)S(=O)(=O)c2cccn3c(C)nnc23)cc1 | 9.52 | -5.19 |
| CCOc1ccc(C(=O)CSc2nnc3c(=O)n(-c4ccc(C)c(C)c4)ccn23)cc1 | 9.97 | -11.39 |
| CCOC(=O)c1ccccc1NC(=O)Cn1c(=O)c2nnc(C(C)C)n2c2ccccc21 | 9.86 | 0.49 |
| Cc1ccc(Oc2nccn3c(=O)n(CC(=O)N4CCN(c5ccccc5F)CC4)nc23)cc1 | 10.22 | -0.59 |
| Cc1cc(C)c(NC(=O)CSc2nc3ccccc3n3c(C)nnc23)c(C)c1 | 9.68 | -6.86 |
| COc1ccc(CNC(=O)Cn2nc3c4cc(-c5ccc(OC)cc5)nn4ccn3c2=O)cc1 | -1.74 | -1.87 |
| Cc1nnc2c(SCC(=O)Nc3ccc(F)cc3F)nc3ccccc3n12 | 11.73 | 2.93 |
| COc1ccc(CN(c2cc(C)cc(C)c2)S(=O)(=O)c2cccn3cnnc23)cc1F | -10.31 | -13.2 |
| CCCN(C)c1nccn2c(=O)n(CC(=O)Nc3ccc(C#N)cc3)nc12 | 14.04 | -2.47 |
| O=C(Cn1nc2c(Oc3ccccc3)nccn2c1=O)Nc1ccccc1C(F)(F)F | 2.85 | -0.6 |
| CC(C)c1nnc2c(SCC(=O)Nc3ccccc3Br)nc3ccccc3n12 | 6.58 | -0.85 |
| Cc1ccc(Oc2nccn3c(=O)n(CC(=O)Nc4ccc5c(c4)OCO5)nc23)cc1 | 6.26 | -6.61 |
| CCc1ccc(N(Cc2cccc(OC)c2)S(=O)(=O)c2cccn3c(C)nnc23)cc1 | -1.7 | -9.35 |
| CCOC(=O)c1ccc(NC(=O)Cn2nc3c4cc(-c5ccc(C)cc5)nn4ccn3c2=O)cc1 | -5.61 | -8.93 |

| SMILES | Inhibition [1] [%] | Inhibition [2] [%] |
| --- | --- | --- |
| Cc1ccc(C)c(CSc2nnc3c(=O)n(-c4ccc(Br)cc4)ccn23)c1 | 3.9 | -0.75 |
| CC(=O)c1cccc(NC(=O)Cn2c(=O)c3nnc(C(C)C)n3c3ccccc32)c1 | 9.36 | 0.14 |
| O=C(CSc1nnc2c(=O)n(-c3ccccc3)ccn12)Nc1ccc(Cl)cc1 | 3.58 | -4.07 |
| Cc1oc(-c2ccccc2)nc1CSc1nc2ccccc2n2c(C(C)C)nnc12 | -2.26 | -5.26 |
| COc1ccc(-c2cc3c4nnc(SCC(=O)Nc5ccccc5F)n4ccn3n2)cc1 | -1.6 | -2.74 |
| COc1ccc(-c2noc(Cn3nc4ccc(-c5ccccc5)nn4c3=O)n2)cc1OC | 7.44 | -3.1 |
| COc1cccc(-n2ccn3c(SCC(=O)c4c[nH]c5ccccc45)nnc3c2=O)c1 | 3.92 | -5.66 |
| O=C(CSc1nnc2c3cc(-c4ccccc4)nn3ccn12)Nc1cccc(Br)c1 | 9.78 | 2.01 |
| Cc1ccc(Oc2nccn3c(=O)n(CC(=O)Nc4cccc(Br)c4)nc23)cc1 | 4.81 | -7.18 |
| COc1ccc(-c2cc3c4nnc(CCC(=O)NCCc5ccccc5)n4ccn3n2)cc1 | 6.36 | 2.69 |
| Cc1ccc(Cl)cc1NC(=O)Cn1nc2c(N3CCOCC3)nc3ccccc3n2c1=O | -1.67 | -9.52 |
| CCOc1ccc(NC(=O)Cn2nc3c(Sc4ccccc4)nccn3c2=O)cc1 | 1.52 | -2.95 |
| CCc1ccccc1Sc1nccn2c(=O)n(CC(=O)Nc3ccc(Br)cc3)nc12 | -9.89 | 1.96 |
| Cc1cc(C)cc(Oc2nccn3c(=O)n(CC(=O)Nc4ccc(Cl)cc4F)nc23)c1 | 18.94 | 4.01 |
| COc1cc(-c2nnc3c(=O)n(Cc4ccc(Cl)cc4)ccn23)cc(OC)c1OC | 11.84 | -0.28 |
| COc1ccc(N(Cc2cccc(Cl)c2)S(=O)(=O)c2ccc3nncn3c2)cc1 | -10.84 | -8.34 |
| Cc1cccc(Cn2nc3n(CCc4ccccc4)c(=O)c4sccc4n3c2=O)c1 | -3.57 | -0.08 |
| COc1cccc(-c2noc(Cn3nc4ccc(-c5ccc(C)c(C)c5)nn4c3=O)n2)c1OC | 6.16 | -3.11 |
| Cc1ccc(Oc2nc3ccccc3n3c(=O)n(CC(=O)Nc4cccc(C(F)(F)F)c4)nc23)cc1 | 0.5 | -3.3 |
| O=C(Cn1nc2c(N3CCOCC3)nc3ccccc3n2c1=O)NCc1ccccc1Cl | -2.26 | -4.63 |
| CSc1ccc(CNC(=O)Cn2nc3c(N4CCOCC4)nccn3c2=O)cc1 | 19.42 | -0.45 |

| SMILES | Inhibition [1] [%] | Inhibition [2] [%] |
| --- | --- | --- |
| CC(C)Cn1c(=O)c2sccc2n2c(=O)n(CC(=O)NC(C)C)nc12 | -11.46 | 2.58 |
| O=C(CCc1nnc2c3cc(-c4ccccc4)nn3ccn12)N1CCN(C(=O)c2ccco2)CC1 | 7.4 | 0.93 |
| COc1cccc(-n2ccn3c(SCC(=O)c4ccc(Br)cc4)nnc3c2=O)c1 | 12.63 | 0.58 |
| CC(C)c1nnc2c(=O)n(CC(=O)Nc3cccc(Cl)c3)c3ccccc3n12 | 5.77 | -3.24 |
| O=c1c2sccc2n2c(=O)n(Cc3cccc(Cl)c3)nc2n1Cc1cccs1 | 18.24 | -5.83 |
| COC(=O)c1ccccc1NC(=O)Cn1nc2c(Oc3ccc(C)cc3)nccn2c1=O | -0.21 | -6.37 |
| Cc1ccc(-n2ccn3c(SCC(=O)Nc4ccc5c(c4)OCCO5)nnc3c2=O)cc1C | 6.11 | -5.98 |
| COc1ccc(-c2cc3c4nn(CC(=O)Nc5ccc(C)cc5)c(=O)n4ccn3n2)cc1 | -0.62 | 1.25 |
| COc1cccc(NC(=O)Cn2nc3c(Sc4ccccc4)nccn3c2=O)c1 | 6.76 | 0.48 |
| COc1ccccc1-n1ccn2c(SCc3cccc(F)c3)nnc2c1=O | 11.17 | -7.27 |
| COc1cccc(Sc2nc3ccccc3n3c(=O)n(CC(=O)Nc4ccc(Cl)cc4)nc23)c1 | 1.75 | -3.52 |
| CCCCOc1ccc(-c2cc3c4nnc(SCC(=O)Nc5ccccc5F)n4ccn3n2)cc1 | -0.1 | -3.53 |
| COc1cccc(NC(=O)Cn2nc3c(N4CCCC4)nccn3c2=O)c1 | -2.28 | -3.58 |
| COc1ccc(NC(=O)Cn2nc3ccc(-c4ccc(Cl)cc4)nn3c2=O)cc1OC | -0.18 | -4.63 |
| CCOc1ccc(-n2ccn3c(SCC(=O)NCc4ccccc4Cl)nnc3c2=O)cc1 | 3.68 | -5.16 |
| COc1cccc(-n2ccn3c(SCC(=O)c4cc(C)c(C)cc4C)nnc3c2=O)c1 | 15.67 | -4.7 |
| O=C(CSc1nnc2c3cc(-c4ccc(F)cc4)nn3ccn12)NCc1ccccc1Cl | 1.62 | -6.39 |
| COc1cc(OC)c(NC(=O)Cn2nc3ccc(Sc4ccc(C)cc4)nn3c2=O)cc1Cl | -4.96 | -10.5 |
| Cc1nnc2c(S(=O)(=O)N(Cc3ccc(F)cc3)c3ccc(Cl)cc3)cccn12 | 5.21 | -5.38 |
| Cc1cc2nn(CC(=O)NCc3ccccc3)c(=O)n2c(-c2ccc(C(F)(F)F)cc2)n1 | 13.36 | -8.01 |
| CCc1nnc2c(SCC(=O)Nc3ccc4c(c3)OCCO4)nc3ccccc3n12 | -7.96 | 3.84 |

Source: ChEMBL document CHEMBL4513146, “CO-ADD screening of Karazin Kharkiv National University (Ukraine) compounds”
